Screens: PubChem, Broad Institute
ALR inh = inhibitors of human sulfhydryl oxidase ALR; inhibition, % (concentration not given with the values); hit rate 3.8% among 290,000; P55789; purified ALR, DTT oxidation, H2O2 HRP-luminol luminescence;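 active = mean replicate inhibition above about 79%, with every replicate also reaching it, limit read from the data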
NSD2 HMT inh = inhibitors of human histone methyltransferase NSD2; O96028; NSD2 peptide methylation, AlphaScreen, 120 min; inhibition, % at 12.5 µM; hit rate 0.54% among 310,000; in the data active = inhibition above about 50%
Mot1-301 SUMO = inhibitors of SUMOylation pathway: yeast Mot1-301 growth rescue | hit rate 1% among 320,000 | S. cerevisiae Mot1-301 growth rescue, ATP luminescence, 38.5C; percent above DMSO median, 100 means doubled | growth rescue, % at 18.8 µM;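 active = every valid replicate shows activation above 250% relative to neutral control wells; inactive = the rest, any valid replicate at or below 250%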;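 also: OY570 slx delta 5 strain wells were the positive control but not used for scaling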
CDK5 inh = CDK5/p35 (human) kinase inhibition; Q00535+Q15078; Recombinant CDK5/p35, ADP-Glo luminescence, 60 min; inhibition, % at 10 µM; hit rate 0.01% among 330,000; AID 488839;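 active = highest replicate inhibition of at least 50% and at least 75% of replicates reaching 50%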;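 also: plate controls were DMSO neutral control for no effect and GW8510 at 10 µM for full effect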
N-glyco inh = N-linked glycosylation inhibition; D54 ERlucT glycosylation luciferase reporter, 24 h; percent of 100 nM tunicamycin response; reporter increase, % at 12.5 µM; hit rate 0.23% among 360,000;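 active = mean luciferase reporter signal, scaled so untreated is 0 and the glycosylation-blocking control 100, at or above a set limit in every replicate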;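 also: luciferase carries N-glycosylation sites so blocking glycosylation raises the light; 0% = median of neutral control wells and 100% = median of 100 nM tunicamycin wells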
Casp6 inh = blocks human caspase-6 cleavage activity. P55212. inhibition, % at 12.5 µM. purified caspase-6, Z-VEID-R110 cleavage fluorescence. hit rate 0.53% among 350,000;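 active = mean inhibition across replicates at least about 35%, with every replicate also reaching that limit, limit read from the data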;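 also: 0% = median of neutral control wells and 100% = no fluorescence left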
Yeast Mot1 SUMO = yeast SUMO pathway inhibition in dose response | shares compounds with Mot1-301 SUMO | 2,300 tested, under 10 active | S. cerevisiae Mot1-301 galactose growth, ATP luminescence, 24 h; -100 = growth of slx-deleted rescue strain | AID 493004 | growth activity, percent, % at 42 µM;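 active = Signal drops as the depositor expects, and the fitted half-maximal dose is no more than ten times the top valid tested dose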;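 also: more negative values mean stronger growth rescue toward the control strain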
* marks the source's active call; other numbers are inactive results; nt = not tested or not shown; + = active, no number; [ ] = dose if it differs, or a comment. Compounds with a hit are over-represented: about 3.9% of the library has one in this group of screens.

SMILES | ALR inh | NSD2 HMT inh | Mot1-301 SUMO | CDK5 inh | N-glyco inh | Casp6 inh | Yeast Mot1 SUMO
C=C(C)C(=O)Nc1cccnc1Oc1ccc(F)cc1F | -14.6 | 10.9 | + | -0.4 | -1.3 | 6.0 | 0.6
COCC(C)n1c(SCC(=O)NC(=O)Cc2ccccc2)nc2ccccc2c1=O (configuration not stated) | -1.4 | -1.9 | 2.3 | -1.0 | 5.1 | 0.0 | nt
COCC#Cc1cnc2c(c1)C(=O)N([C@@H](C)CO)C[C@H](C)[C@@H](CN(C)C(C)=O)O2 | nt | nt | nt | nt | nt | -0.3 | nt
CCCNC(=O)[C@H]1[C@H](CO)[C@H]2Cn3c(cccc3=O)[C@@H]1N2C(=O)C1CCC1 | nt | nt | nt | nt | nt | 0.6 | nt
COc1ccc(-c2csc(NC(=O)CCS(=O)(=O)c3ccccc3)n2)c(OC)c1 | -9.4 | -1.6 | 454.1* | -0.4 | -4.8 | -1.4 | -0.1
CC(=O)N1[C@@H]2Cn3c(cccc3=O)[C@H]1[C@@H](C(=O)NCC1CCCCC1)[C@@H]2CO | nt | nt | nt | nt | nt | -2.3 | nt
CCCNC(=O)Nc1ccc2c(c1)OC[C@@H](C)N(C(=O)C1CCC1)C[C@H](C)[C@H](OC)CN(C)C2=O | nt | nt | nt | nt | nt | -0.6 | nt
CNC(=S)NNC(=O)c1sccc1OCc1ccc(Cl)cc1Cl | -2.6 | -0.7 | nt | -0.4 | 0.1 | nt | nt
C[C@@H]1CN([C@H](C)CO)C(=O)c2cccc(NS(=O)(=O)c3ccc(F)cc3)c2O[C@@H]1CN(C)Cc1ccc(C(F)(F)F)cc1 | nt | nt | nt | nt | nt | 0.5 | nt
COc1ccc(C(=O)O/N=C(\N)c2cccc(C)c2)cc1OC | -8.0 | -1.3 | 232.7 | 1.5 | 6.0 | 0.5 | nt
COc1cccc(NC(=O)N(C)C[C@H]2Oc3ncc(/C=C/c4ccccc4)cc3C(=O)N([C@H](C)CO)C[C@@H]2C)c1 | nt | nt | nt | nt | nt | -3.0 | nt
Cc1c(Nc2scc(-c3ccccc3)[n+]2-c2ccccc2)c(=O)n(-c2ccccc2)n1C | -10.8 | nt | 23.2 | -0.3 | 6.6 | nt | nt
COC(=O)c1cccc(Nc2c3c(nc4ccccc24)CCC3)c1 | nt | 0.4 | nt | 0.6 | 22.4 | 1.0 | nt
O=C(N[C@@H]1C=C[C@@H](CC(=O)N2CCCCC2)O[C@@H]1CO)c1ccccn1 | nt | nt | nt | nt | nt | 0.6 | nt
C/C(=N\O)C(=O)Nc1ccccc1 | -11.0 | -0.8 | -6.5 | -0.7 | 1.9 | 11.1 | nt
CCOC(=O)c1nc(Nc2ccccc2CC)c2ccccc2n1 | 0.0 | -0.6 | 996.1* | -1.1 | -2.2 | 0.5 | 0.4
Cc1cc(C)nc(NS(=O)(=O)c2ccc(Br)s2)c1 | -10.6 | nt | 6.5 | -0.8 | -0.9 | 7.1 | nt
CC(C)C(=O)NNc1ccc(C(F)(F)F)cn1 | 31.9 | -0.9 | 585.8* | 0.6 | 1.8 | -5.5 | 0.3
O=C(Nc1ccc(Cl)cc1)c1ccc2c(=O)n3c(nc2c1)CCCCC3 | nt | nt | nt | 0.4 | -1.0 | 1.0 | nt
COc1cccc(-n2nnc3c(=O)n(CC(=O)N4CCCc5ccccc54)cnc32)c1 | 23.3 | 0.9 | + | 2.0 | -3.5 | nt | 0.3
O=CC1=C(N2CCOCC2)/C(=C\c2ccccc2)CC1 | 4.6 | 4.7 | -27.1 | 0.2 | 1.1 | 4.8 | nt
Cc1ccc(-c2nc(CS(=O)(=O)CC(=O)NC3CCCCC3C)c(C)o2)cc1 (configuration not stated) | 17.8 | nt | 698.6* | -0.4 | 2.7 | 0.4 | 0.9
c1ccc(-c2nc3ccccc3nc2N2CCOCC2)cc1 | nt | -18.2 | 22.3 | -0.4 | 2.3 | nt | nt
CC(=O)c1cc(C)ccc1OC(=O)c1ccco1 | 4.9 | -1.3 | 429.1* | 0.5 | 0.8 | -0.5 | 0.9
CCNC(=O)Nc1ccc2c(c1)C(=O)N(C)[C@H]1CC[C@H](CC(=O)Nc3ccccc3Cl)O[C@@H]1CO2 | nt | nt | nt | nt | nt | 0.7 | nt
SMILES | ALR inh | NSD2 HMT inh | Mot1-301 SUMO | CDK5 inh | N-glyco inh | Casp6 inh | Yeast Mot1 SUMO
O=C(CN1CCN(Cc2ccc(F)cc2)CC1)NCc1ccccc1 | -0.9 | -0.8 | 650.8* | -0.9 | 0.6 | -2.1 | 0.4
O=C1CCCC2=C1C(c1ccncc1)c1c(nc(SCc3ccccc3Cl)[nH]c1=O)N2 (configuration not stated) | -9.5 | 1.2 | 682.4* | 1.3 | 2.8 | nt | 0.0
O=C(Nc1ccc(CN2CCOCC2)cc1)c1ccccc1F | -14.1 | 0.9 | 49.7 | 0.5 | -0.8 | nt | nt
O=C(CCCOc1ccccc1)N1CCN(c2ccc(F)cc2)CC1 | 70.5 | 14.4 | 15.1 | 0.3 | 1.9 | nt | nt
C=C(C)Cn1c(SCC(=O)N/N=C/c2ccccc2OCC(=O)O)nnc1-c1ccc(Br)cc1 | nt | 1.7 | 571.7* | 1.0 | 0.6 | 20.3 | 0.1
Cc1cc(C(=O)C(=O)N(C)C)c(C)n1-c1ccc(Cl)c(Cl)c1 | -0.9 | nt | 252.9 | 0.1 | -0.8 | 1.9 | nt
c1ccc2c(c1)OCCOCCOc1ccccc1OCCOCCO2 | -11.8 | -3.6 | 734.9* | 1.5 | -0.8 | 1.1 | 0.8
Cc1cc(C)n(-c2nc(-c3cccc(Cl)c3)cs2)n1 | 22.9 | -3.0 | 434.2* | 0.6 | 1.4 | nt | 0.5
C/C=C\C(=O)Nc1cccc(C2=NOC3(C2)C[C@@H](C(N)=O)N(C(=O)c2ccccc2)C3)c1 (some centres not stated) | nt | nt | 0.9 | 2.3 | 5.3 | 3.3 | nt
Cc1cccc2nc(COc3ccc4ccccc4c3Br)cn12 | -9.6 | -5.4 | 728.5* | 3.4 | -6.9 | -1.1 | -1.0
CSc1ncc2ncn(C3OC(CO)C(O)C3O)c2n1 (configuration not stated) | -0.1 | nt | + | 0.1 | 0.8 | -6.2 | 0.5
O=C(/C=C/c1ccc2c(c1)OCO2)c1ccc(O)cc1O | nt | 7.6 | nt | 1.2 | 8.5 | 7.1 | nt
CSc1cccc(NC(=S)N2CCCN(Cc3ccccc3F)C2)c1 | -6.6 | 0.2 | 496.1* | 0.4 | 0.8 | -3.7 | -0.2
CC(C)CC(=O)Nc1ccc(C(=O)CN2C(=O)NC3(CCOc4ccccc43)C2=O)cc1 (configuration not stated) | nt | -0.1 | 566.4* | 0.3 | -2.3 | -1.7 | 1.0
CC(C)(C)C(=O)NC1(C(F)(F)F)NC(=O)N(c2ccccc2F)C1=O (configuration not stated) | 1.2 | -1.2 | 482.9* | 1.1 | 2.0 | -2.2 | 0.5
COc1ccccc1NC(NC(=O)c1ccco1)C(=O)c1ccccc1 (configuration not stated) | -2.4 | nt | 839.2* | -2.5 | -2.5 | -2.4 | 0.1
CN1CC2([N+](=O)[O-])CC=C(Oc3ccccc3)C([N+](=O)[O-])(C1)C2 (configuration not stated) | -4.6 | -1.2 | 5.2 | 1.4 | -0.9 | nt | nt
CCOC(=O)c1ccc(CNC(=O)Cn2nnc(-c3ccc(C)cc3)n2)o1 | -10.4 | -0.6 | + | 0.4 | 1.5 | nt | 0.9
CN(C)c1ccc(C(CNS(=O)(=O)c2ccc([N+](=O)[O-])cc2)N2CCOCC2)cc1 (configuration not stated) | 31.7 | 2.1 | 575.4* | -0.4 | -0.1 | 2.2 | 0.3
O=S(=O)(c1ccccc1F)N1CC[C@H]2[C@H](CO)Nc3ccc(-c4ccccc4F)cc3[C@H]21 | nt | nt | nt | nt | nt | 0.0 | nt
